B2AR arrestin = qHTS assay of beta-arrestin-biased ligands of beta2-adrenergic receptor | Beta-2 adrenergic receptor (Homo sapiens), P07550 | beta-arrestin recruitment to beta2AR, cell-based reporter | Potency, µM (doses to about 46.1 µM), for the others: at the highest dose activation, hits mostly activators | 0.02% of 330,000 active;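 note: 0% = DMSO controls and full agonism = EC100 isoproterenol or metaproterenol; nearly all actives have a fitted effect of over 65% in size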
Gal4-VP16 FLuc = VP16 counterscreen qHTS for inhibitors of ROR gamma transcriptional activity; Potency, µM (top dose mostly 53.6 µM), for the others: at the highest dose activity, negative = inhibition, actives largely listed as inhibitors; Drosophila S2 Gal4-VP16 UAS-luciferase, luminescence, 20 h; 3.5% of 310,000 active;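 note: Gal4-VP16 expression switched on by copper sulfate through the metallothionein promoter; nearly all actives have a fitted effect of over 50% in size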
RORg inh = qHTS for inhibitors of ROR gamma transcriptional activity | Drosophila S2 Gal4-RORgamma UAS-luciferase reporter, 20 h | 5.4% of 310,000 active | Nuclear receptor ROR-gamma (Mus musculus), P51450 | Potency, µM (highest dose often 53.6 µM), for the others: at the highest dose activity change, negative = inhibition, hits mostly inhibitors; note: nearly all actives have a fitted effect of over 60% in size
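Luciferase reporter read in Schneider cells carrying Gal4-RORγ (mouse) and UAS-Photinus luciferase; cells given compound 1 h before 700 uM copper sulfate induction, then incubated 20 h at ambient temperature.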
NPSR antag = qHTS Assay for Antagonists of the Neuropeptide S Receptor: cAMP Signal Transduction; Q6W5P4; CHO-NPSR cells, cAMP TR-FRET, antagonist mode; Potency, µM (series often up to 38.3 µM), inactives show top-dose activity change, negative = inhibition, usual class: inhibitors; 1% of 220,000 active; note: nearly all actives have a fitted effect of over 50% in size
Target sequence (Q6W5P4 whole entry, looked up): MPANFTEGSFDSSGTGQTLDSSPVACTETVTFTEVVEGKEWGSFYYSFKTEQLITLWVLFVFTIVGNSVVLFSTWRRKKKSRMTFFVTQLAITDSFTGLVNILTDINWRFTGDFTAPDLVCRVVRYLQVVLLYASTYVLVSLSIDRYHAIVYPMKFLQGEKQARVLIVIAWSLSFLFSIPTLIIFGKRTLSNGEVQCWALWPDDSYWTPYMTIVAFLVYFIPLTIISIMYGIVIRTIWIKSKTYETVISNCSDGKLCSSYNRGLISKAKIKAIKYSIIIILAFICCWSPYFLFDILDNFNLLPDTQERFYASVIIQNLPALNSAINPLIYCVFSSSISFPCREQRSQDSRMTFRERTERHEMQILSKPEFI
* = called active by the depositor; ? = inconclusive; . = not tested or not shown; [ ] = another dose, or the depositor's remark. Shown are actives, neighbours in structure and some others; about 5.7% of the full set was active somewhere. Calls come from the whole dose curve; as a rule, active = well fitted curve in the direction sought with a large enough effect; inconclusive = small, poorly fitted or top-dose-only effect, or another doubt; inactive = no such curve, though single readings can be large; an effect the other way counts as inactive or inconclusive. Unless noted, % is set by controls: 0 for no effect and ±100 for the full control effect; potency is the fitted concentration of half-maximal effect.

SMILES	B2AR arrestin	Gal4-VP16 FLuc	RORg inh	NPSR antag
COc1ccccc1/C=N/Nc1nncc2ccccc12	0%	4µM*	2µM*	-3%
S=C(NCCc1ccccc1)Nc1ccc(Br)cc1	0%	?	5µM*	4%
Cc1ccc(Cl)cc1Nc1nc(-c2sc(NC(=O)C(C)(C)C)nc2C)cs1	0%	11µM*	?	-10%[46.1 µM]
CC(=O)C1=C(C)NC(SCC(=O)c2ccccc2)=C(C#N)C1CC(C)C (stereo not given)	0%	?	11µM*	-5%[46.1 µM]
Cc1nc2ccc(NC(=O)[C@H](C)N3C(=O)C4CC=CCC4C3=O)cc2s1 (stereo not given in full)	0%	.	.	.
O=C(O)CN(CC(=O)O)c1ccccc1OCCOc1ccccc1N(CC(=O)O)CC(=O)O	.	1%	-6%	.
O=C(CC(c1ccccc1)c1ccccc1)Nc1ccc(Cl)cn1	0%	11%	-16%	10µM*
CN1C(=O)c2ccc(N3CCCC3)cc2C1=O	0%	?	?	-8%[46.1 µM]
C=CC(=O)OCCCC	.	9%	-9%	.
O=C(CC1SC(=O)N(c2ccccc2)C1=O)Nc1ccc(Br)cc1 (stereo not given)	4%	7%	-26%	-13%
Cc1cccc(NC(=S)N(CCCN2CCOCC2)Cc2cn(C)c3ccccc23)c1	0%	-22%	11µM*	-5%
COC(=O)Oc1ccc(/C=N/NC(=O)CN(c2ccccc2Cl)S(C)(=O)=O)cc1OC	0%	0%	0.0089µM*	-4%[46.1 µM]
CO[Si](CCCNCCC[Si](OC)(OC)OC)(OC)OC	.	-11%	15%	.
O=C(COc1ccc(F)cc1)c1c(O)cc(O)cc1O	0%	?	2µM*	-23%
O=C(CSc1ccccc1)Nc1ccc(S(=O)(=O)Nc2ncccn2)cc1	0%	5%	13µM*	-4%
COCCN=C1NN=C(c2ccc(C)c([N+](=O)[O-])c2)CS1	0%	-16%	13µM*	8%
CCC(Cc1c(I)cc(I)c(O)c1I)C(=O)O (stereo not given)	.	2%	6%	.
CSc1ccc(CN(C)Cc2nc3ccccc3c(=O)[nH]2)cc1	-1%	?	?	-13%
O=C1CCCC(=NCc2ccco2)C1	-1%	5%	-3%	-12%[46.1 µM]
O=C(c1ccc([N+](=O)[O-])cc1)N1CCSC1c1cccc(Cl)c1 (stereo not given)	0%	0%	38%	-1%
Cc1cccc(NC(=S)NC2CC3CCCC(C2)N3Cc2cccs2)c1 (stereo not given)	0%	?	5µM*	-3%[46.1 µM]
CCn1cc(C=C2C(=O)c3ccccc3C2=O)c2ccccc21	0%	7%	15%	-5%
Nc1nc2ccccc2n1/N=C/c1ccc([N+](=O)[O-])s1	0%	?	-25%	-9%
O=[N+]([O-])c1cnc2nc(-c3ccncc3)nn2c1O	-1%	-13%	-40%	12%
O=C(Nc1ccccc1)c1nnsc1S(=O)c1ccc(Cl)cc1 (stereo not given)	0%	4.5µM*	16µM*	?
SMILES	B2AR arrestin	Gal4-VP16 FLuc	RORg inh	NPSR antag
CCCCC(=O)Nc1nnc(SCC(=O)NC2CCCC2)s1	-1%	-3%	9%	-1%[46.1 µM]
Cc1cc(N2CCCC2)ccc1/C=C1\NC(=S)N(C)C1=O	?	2.5µM*	-42%	?
CCCOc1ccc(-c2c(C(=O)N/N=C/c3ccsc3)nnn2-c2nonc2N)cc1	0%	?	7.9µM*	.
COc1cc2[nH]c(=S)nc(NCc3cccs3)c2cc1OC	0%	13µM*	6.3µM*	-25%
O=C(Oc1ccc(Cl)c2cccnc12)C12CC3CC(CC(C3)C1)C2	-1%	3.2µM*	2.2µM*	-36%
CCNC(=S)NNc1nncc2ccccc12	?	3.2µM*	0.5µM*	-55%
O=C1C2C(C(=O)N1/N=C/c1ccc([N+](=O)[O-])o1)C1C=CC2C12CC2 (stereo not given)	?	20µM*	?	2%
COc1ccc(NC(=S)Nc2cccc(C(F)(F)F)c2)c(C)c1	0%	?	10µM*	-3%
S=C(CN1CCCC1=S)NCCc1ccccc1	0%	?	7.9µM*	3%
O=C1OC2(CCCCC2)CC2=C1C1O[C@](c3ccsc3)(Cc3c1ccc1ccccc31)O2	0%[9.22 µM]	-22%[10 µM]	-20%[10 µM]	.
Nc1nc(C(=O)N2CCOCC2)nn1S(=O)(=O)c1ccc(Cl)cc1	0%	1%	-23%	4%[46.1 µM]
O=C(CSc1nnc(-c2cccnc2)n1Cc1ccco1)N1c2ccccc2Sc2ccccc21	-1%	?	13µM*	?
CSc1nc(=NC(C)=O)ss1	-1%	-19%	3.2µM*	0%[46.1 µM]
CC(OC(=O)Cc1c(F)cccc1Cl)C(=O)NC1(C#N)CCCCC1 (stereo not given)	0%	.	.	.
CC[C@H](C)[C@H](NC(=O)CNC(=O)[C@@H](NC(=O)[C@@H](NC(=O)[C@H](Cc1ccc(O)cc1)NC(=O)[C@H](CC(C)C)NC(=O)[C@H](C)NC(=O)[C@H](CCC(N)=O)NC(=O)CNC(=O)[C@@H]1CCCN1C(=O)CNC(=O)[C@H](Cc1ccccc1)NC(=O)[C@H](Cc1cnc[nH]1)NC(=O)[C@@H](NC(=O)CNC(=O)[C@H](CCCNC(=N)N)NC(=O)[C@H](CCCNC(=N)N)NC(=O)[C@@H](NC(=O)[C@H](CC(N)=O)NC(=O)[C@@H](N)CS)[C@@H](C)O)[C@@H](C)CC)[C@@H](C)O)[C@@H](C)O)C(=O)O	.	-5%	9%	.
O=C(CSc1ncccc1-c1nc2ccccc2[nH]1)NCc1ccco1	-1%	0%	-10%	?
COC(=O)c1ccc(CC(=O)c2c(C)cc(O)cc2O)o1	0%	?	11µM*	-17%[46.1 µM]
O=C(NNc1nc2ccccc2s1)c1ccccc1F	0%	?	?	-1%[46.1 µM]
COC(=O)[C@@]1(Cc2ccc(OC)cc2)[C@H]2c3cc(C(=O)N(C)C)n(Cc4ccc(C(F)(F)F)nc4)c3C[C@H]2CN1C(=O)c1ccccc1	.	-3%	?	.
O=C(Nc1nnc(-c2cccnc2)o1)c1cccc([N+](=O)[O-])c1	0%	1.1µM*	0.79µM*	-3%
Cc1cccn2cc(-c3ccc(Cl)cc3)nc12	0%	?	5.6µM*	-39%
COc1ccccc1NC(=O)c1cc2ccc(O)cc2o/c1=N\O	-2%	2.2µM*	0.89µM*	-20%[46.1 µM]
Cc1ccc(C)c(NC(=S)Nc2ccc(S(=O)(=O)Nc3ncccn3)cc2)c1	1%	?	?	7%
COc1ccc(N2CCN(C(=S)Nc3cccc(OC)c3)CC2)cc1	0%	-19%	44%[1.91 µM]	.
CN(C)CCCN(Cc1ccccc1)C(=S)NCc1ccccc1	-1%	3%	8%	-10%
SMILES	B2AR arrestin	Gal4-VP16 FLuc	RORg inh	NPSR antag
CCOC(=O)C1=C(COC(=O)/C=C/c2cccc([N+](=O)[O-])c2)NC(=O)NC1C (stereo not given)	0%	.	.	.
CCOC(CNC(=O)CN1C(=O)COc2ccc(S(=O)(=O)N3CCCC3)cc21)OCC	0%	-4%	-4%	.
COc1ccc(CC2(C)OC(c3ccccc3)=NN2C(C)=O)cc1 (stereo not given)	-1%	-1%	9%	-1%
CCN(CC(=O)Nc1cccc(F)c1)Cc1nc2ccccc2c(=O)[nH]1	-1%	?	?	9%
c1ccc(Nc2cc(-c3ccoc3)ncn2)cc1	.	3%	16%	.
Cc1ccc2nc3cc([N+](=O)[O-])cc([N+](=O)[O-])c3cc2c1	0%	2.2µM*	?	7.9µM*

High-throughput results as filed in PubChem BioAssay.
